# A selection: hits, their analogues and other compounds. The true share with any hit is near 19%.
# ELG1 DNA repair: qHTS screen for small molecules that inhibit ELG1-dependent DNA repair in human embryonic kidney (HEK293T) cells expressing luciferase-tagged ELG1; HEK293T ELG1-luciferase reporter, luminescence, 16 h; DNA damage induced by 5-fluorouridine; Potency, µM (doses to about 46.1 µM), inactives show at the highest dose activity change, negative = inhibition, most hits filed as inhibitors; 330,000 tested, 2.3% active; AID 504467, 2011; also: potency is read from the fitted curve at half-maximal effect; nearly all actives have a fitted effect of over 55% in size
#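 Step one: seed 2,000 cells per well. Step two: pin-transfer compound or DMSO alongside 5-fluorouridine. Step three: incubate 16 hr, 37 °C, 5% CO2. Step four: add ONE-Glo, wait 30 min, read luminescence.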
# DT40 TDP1 CPT: qHTS for Inhibitors of human tyrosyl-DNA phosphodiesterase 1 (TDP1): qHTS in cells in presence of CPT; chicken DT40 Tdp1-/-;hTDP1 cells + 20 nM CPT, ATP luminescence, 48 h; Potency, µM (doses to about 46.2 µM), without a hit: top-dose activity change, negative = growth inhibition, usual class: inhibitors; 420,000 tested, 12% active; also: potency is read from the fitted curve at half-maximal effect; nearly all actives have a fitted effect of over 55% in size
#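 Chicken DT40 Tdp1-/- cells complemented with human TDP1, 400 cells/well, exposed to compounds plus 20 nM camptothecin for at least 48 h at 37 C; viability read as ATP content by CellTiter-Glo luminescence.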
# TDP1 inh: qHTS Assay for Inhibitors of Tyrosyl-DNA Phosphodiesterase (TDP1) | recombinant TDP1, AlphaScreen DNA substrate cleavage | Potency, µM (top dose mostly 130 µM), inactives show at the highest dose activity change, negative = inhibition, actives largely listed as inhibitors | Tyrosyl-DNA phosphodiesterase 1 (Homo sapiens), Q9NUW8 | 350,000 tested, 0.28% active | AID 485290, 2010; also: potency is read from the fitted curve at half-maximal effect; nearly all actives have a fitted effect of over 40% in size
# Target sequence (Q9NUW8 whole entry, looked up): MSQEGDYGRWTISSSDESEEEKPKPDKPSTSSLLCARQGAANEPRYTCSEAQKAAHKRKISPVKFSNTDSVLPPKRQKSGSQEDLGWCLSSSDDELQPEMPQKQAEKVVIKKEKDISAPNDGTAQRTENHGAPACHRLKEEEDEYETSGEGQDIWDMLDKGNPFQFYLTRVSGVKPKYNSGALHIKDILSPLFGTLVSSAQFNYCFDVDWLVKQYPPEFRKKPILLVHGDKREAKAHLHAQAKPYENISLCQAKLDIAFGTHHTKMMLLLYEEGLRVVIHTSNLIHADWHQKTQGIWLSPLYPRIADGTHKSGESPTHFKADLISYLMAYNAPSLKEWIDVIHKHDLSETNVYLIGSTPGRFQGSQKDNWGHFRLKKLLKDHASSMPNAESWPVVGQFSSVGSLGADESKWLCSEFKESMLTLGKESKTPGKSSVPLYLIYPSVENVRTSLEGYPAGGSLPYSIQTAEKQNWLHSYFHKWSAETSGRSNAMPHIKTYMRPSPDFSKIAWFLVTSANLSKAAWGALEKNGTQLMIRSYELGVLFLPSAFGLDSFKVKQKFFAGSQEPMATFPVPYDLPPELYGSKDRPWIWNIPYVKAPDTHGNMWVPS
#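 Compounds were preincubated with Tdp1 (1 nM final) for 15 min at room temperature before substrate (15 nM final) started a 5 min reaction; beads (10 ug/ml final) were then added for 10 min before AlphaScreen detection.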
# TDP1 cell noCPT: qHTS for Inhibitors of human tyrosyl-DNA phosphodiesterase 1 (TDP1): qHTS in cells in absence of CPT; 420,000 tested, 15% active; DT40 Tdp1-/- hTDP1 cells, no CPT, ATP luminescence, 48 h; AID 686978, 2013; Potency, µM (highest dose often 46.2 µM), for the others: top-dose activity change, negative = growth inhibition, hits mostly inhibitors; also: potency is read from the fitted curve at half-maximal effect; nearly all actives have a fitted effect of over 55% in size
#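 Stably hTDP1-transfected Tdp1-null chicken DT40 cells were treated with library compounds minus camptothecin and grown for at least 48 hr at 37 °C, after which cellular ATP was quantified by luminescence.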
# IL1B secr inh: qHTS for Inhibitors of Inflammasome Signaling: IL-1-beta AlphaLISA Primary Screen | THP-1 LPS/ATP IL-1B secretion, AlphaLISA, 16 h; active compounds read low | activity change, % at 57.5 µM | 360,000 tested, 4.7% active | AID 743279, 2014; in the data active = activity change below about -50%; inconclusive = mostly about -30% to -49%
#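 THP-1 cells pretreated 1 hr with compounds (up to 57.5 uM final), then stimulated with LPS (250 ng/mL final) plus ATP (1.25 mM final); secreted IL-1B measured by AlphaLISA after 16 hr, decreased signal indicating inhibition.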
# Giardia killer: Small Molecules that selectively kill Giardia lamblia: qHTS; Giardia lamblia trophozoite viability; AID 540267, 2011; activity change, % at 7.66 µM, hits read low; 340,000 tested, 0.15% active; in the data active = activity change below about -80%; inconclusive = between about -30% and that limit;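 also: parasites exposed to compound for two days anaerobically before the ATP read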
#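 Anaerobic 48 hrs incubation at 37 deg C of 100 trophozoites/well with test compounds; ATPLite 1-Step luminescence, 15-30 min RT, reports cellular ATP as viability.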
# * = called active by the depositor; ? = inconclusive; / = not tested or not shown; ! = not confirmed by another sample; [ ] = dose if it differs, or a comment. Unless noted, calls follow the shape of the dose curve; as a rule, active = well fitted curve in the direction sought with a large enough effect; inconclusive = small, poorly fitted or top-dose-only effect, or another doubt; inactive = no such curve, though single readings can be large; an effect the other way counts as inactive or inconclusive. % is scaled to controls: 0 for no effect and ±100 for the full control effect.
SMILES,ELG1 DNA repair,DT40 TDP1 CPT,TDP1 inh,TDP1 cell noCPT,IL1B secr inh,Giardia killer
CC(C)c1cc2c(s1)c1cnn(Cc3ccccc3F)c(=O)c1n2C,/,/,-5%,/,/,/
O=C(O)/C=C/c1cc(F)c(S(=O)(=O)N2CCN(S(=O)(=O)c3ccc4c(c3)OCCO4)CC2)cc1F,/,/,50µM*,/,/,/
CCCCc1ccc(NC(=O)N[C@H](C(=O)O)C(C)C)cc1,?,16µM*,0%[56.1 µM],7.3µM*,19,11
Cc1ccc(-c2csc(-c3ccncc3)n2)cc1,?,3%,8%,7%,31,-14
Cc1ccc(OCc2nc3ccccc3n2Cc2ccccc2Cl)cc1,/,21µM*,/,?,/,/
Cc1ccn2c(NC3CCCCC3)c(C)nc2c1,-8%,?,1%,-14%,-5,-14
O=C(Nc1nc2ccc(Cl)cc2s1)c1ccc(N2CCCCC2)c([N+](=O)[O-])c1,?,16µM*,8%,21µM*,?,3
CC1=[N+]([O-])C(C)(C)CC(C)(C)c2ccccc21,4%,-3%,3%,-1%,1,-5
CCCCCCCCCC1(CC(=O)OCC)SCCN1C(N)=O (stereo not given),/,?,/,15µM*,0,/
Cc1cc(C)n(Cc2cccc(C(=O)NCC3Cc4cccc(-c5ncccn5)c4O3)c2)n1 (stereo not given),/,1%[9.04 µM],/,-29%,/,/
CC(=O)N(C1=C(Cl)C(=O)c2ccccc2C1=O)C1CCCCC1,16µM*,0.46µM*,/,0.52µM*,-97*,-13
O=C(OCC(=O)N1CCCC1=O)c1cc(Cl)ccc1O,-2%,13%,/,-4%,3,-2
Cc1ccc(NC(=O)CSc2cn(CC(=O)N3CCCC3)c3ccccc23)cc1Cl,/,26µM*,5%,?,/,/
O=S(=O)(NCc1nc2cccnc2n1Cc1ccccc1)c1ccc2c(c1)CCCC2,/,?,4%,21µM*,/,/
COC(=O)c1ccc(Cn2nc(-c3ccc(C)cc3)ccc2=O)cc1,4%,16µM*!,5%,?,10,9
O=[N+]([O-])c1ccc(S(=O)Cc2ccccc2)c([N+](=O)[O-])c1 (stereo not given),/,0.46µM*,/,0.58µM*,-101*,2
COc1ccc(CNC(=O)Cn2c(=O)nc(-c3ccccc3)c3cc(Cl)ccc32)cc1OC,/,?,4%,?,/,/
Cc1ccc(CNC(=O)c2ccc(CS(=O)(=O)Cc3ccc(F)cc3)o2)cc1,/,-9%,0%,?,/,/
CCOC(=O)c1c(C)[nH]c(C(=O)COC(=O)[C@H](C)N2C(=O)C3CCCCC3C2=O)c1C (stereo not given in full),/,?,/,26µM*,3,-17

# Bioassay records from PubChem.
